Bioassay records as filed in PubChem.
Most compounds without a hit are left out; they make up all but 2.9% or so of the library.
ADAM17 inh: inhibits human ADAM17. 370,000 compounds, 0.83% hits. recombinant ADAM17, EDANS/DABCYL FRET peptide cleavage. inhibition, % at 6.95 µM. P78536;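 active = inhibition above the mean of compounds lying between control limits plus 3 SD, set per campaign, cut at about 8.5% in these data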
PLC-gamma1 inh: PLC-gamma1 (human) inhibition, primary screen; purified PLC-gamma1, fluorogenic substrate, fluorescence; 370,000 compounds, 0.84% hits; inhibition, % at 12.2 µM; in the data active = inhibition above about 9.5%
Target sequence (P19174 whole entry, looked up): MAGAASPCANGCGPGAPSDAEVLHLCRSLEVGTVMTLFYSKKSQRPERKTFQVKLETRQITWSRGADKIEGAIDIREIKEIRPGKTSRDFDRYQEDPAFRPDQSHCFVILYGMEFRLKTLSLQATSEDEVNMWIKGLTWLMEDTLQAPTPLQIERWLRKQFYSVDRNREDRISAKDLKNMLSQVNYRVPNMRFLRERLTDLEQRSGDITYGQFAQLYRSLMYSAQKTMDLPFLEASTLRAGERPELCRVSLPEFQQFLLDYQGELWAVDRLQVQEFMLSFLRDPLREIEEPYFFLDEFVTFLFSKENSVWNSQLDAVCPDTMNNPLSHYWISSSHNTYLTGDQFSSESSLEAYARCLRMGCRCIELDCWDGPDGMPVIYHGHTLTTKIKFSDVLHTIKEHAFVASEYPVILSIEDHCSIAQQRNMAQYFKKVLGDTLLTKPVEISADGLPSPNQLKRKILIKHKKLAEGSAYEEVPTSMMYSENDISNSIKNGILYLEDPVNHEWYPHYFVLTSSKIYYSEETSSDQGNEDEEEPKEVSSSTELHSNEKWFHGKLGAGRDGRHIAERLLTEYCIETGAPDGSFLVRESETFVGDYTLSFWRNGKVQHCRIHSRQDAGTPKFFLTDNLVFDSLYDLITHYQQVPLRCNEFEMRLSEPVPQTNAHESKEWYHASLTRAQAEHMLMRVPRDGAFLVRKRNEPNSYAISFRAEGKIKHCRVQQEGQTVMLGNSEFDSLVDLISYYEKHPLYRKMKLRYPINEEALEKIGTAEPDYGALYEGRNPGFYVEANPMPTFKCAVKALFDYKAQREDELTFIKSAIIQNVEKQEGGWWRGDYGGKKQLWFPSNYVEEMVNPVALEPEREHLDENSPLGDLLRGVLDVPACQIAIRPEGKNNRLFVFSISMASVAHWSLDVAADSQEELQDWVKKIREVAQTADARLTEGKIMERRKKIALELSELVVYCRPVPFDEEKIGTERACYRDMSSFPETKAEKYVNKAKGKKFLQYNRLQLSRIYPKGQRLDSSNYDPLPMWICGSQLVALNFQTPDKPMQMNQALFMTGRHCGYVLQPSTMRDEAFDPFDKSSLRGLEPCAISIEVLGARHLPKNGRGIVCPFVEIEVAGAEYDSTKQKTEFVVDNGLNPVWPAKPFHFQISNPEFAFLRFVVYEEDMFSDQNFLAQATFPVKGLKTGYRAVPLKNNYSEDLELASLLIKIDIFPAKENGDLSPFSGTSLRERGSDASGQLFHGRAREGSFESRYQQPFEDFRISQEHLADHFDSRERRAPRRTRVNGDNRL
KLK7 zymogen act: activates the human kallikrein-7 zymogen; purified proKLK7, EDANS-DABCYL substrate fluorescence; 100% is mature enzyme control, 0% vehicle; activation, % at 7 µM; 370,000 compounds, 0.9% hits; AID 652039;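 active = activation above the mean of all tested compounds plus 3 SD, computed per campaign excluding outliers beyond control limits, cut at about 13% in these data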
PLCb3 inh: PLC-beta3 (human) inhibition, primary screen. Q01970. Purified PLC-beta3, fluorogenic substrate, fluorescence. inhibition, % at 12.2 µM. 370,000 compounds, 0.18% hits. AID 720704; in the data active = inhibition above about 11%
ADAM10 inh: ADAM10 inhibition, QFRET primary screen; O14672; recombinant ADAM10, EDANS/DABCYL FRET peptide cleavage, 3 h; inhibition, % at 7 µM; 370,000 compounds, 0.62% hits; AID 720582;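 active = inhibition above a per-campaign cutoff equal to the mean of compounds falling between control-based bounds plus 3 SD, cut at about 20% in these data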
proKLK7 act conf: confirmation of human kallikrein-7 zymogen activators; 3,200 compounds, 68% hits; purified proKLK7, EDANS-DABCYL substrate fluorescence; scaled: vehicle 0, mature enzyme 100; activation, % at 7 µM; shares compounds with KLK7 zymogen act; AID 686949;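 active = activation, as change over the incubation, above the mean of all tested compounds plus 3 SD, cut at about 13% in these data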
EDANS interfere: optically interferes with EDANS-DABCYL signal, flagging KLK7 hits. AID 686952. activation, % at 7 µM. EDANS-DABCYL substrate fluorescence interference, no enzyme, 4 h; solvent 0%, active enzyme control 100%. 3,200 compounds, 80% hits. shares compounds with KLK7 zymogen act;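 active = activation above the all-compound mean plus 3 SD, ignoring values outside control-based bounds, cut at about 4.8% in these data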;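 also: value is the 4 h activation minus the activation read at time zero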
EDANS interf: counter-screen for kallikrein-7 activators: EDANS-DABCYL interference, dose response; 250 compounds, 20% hits; AID 720493; shares compounds with KLK7 zymogen act; EC50, µM; EDANS-DABCYL peptide fluorescence interference, no enzyme;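 active = compounds that raise the fluorescence signal in this interference counterscreen, with EC50 at or below 10 µM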;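 also: intact quenched peptide substrate alone read at 355 nm excitation and 520 nm emission; signal is fluorescence gain from T0 to T4 after four hours at room temperature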
Each line names hits and unclear results; the compound was inactive in the other large screens (follow-up assays come after a bar, where shown).

CCNc1cc2n(c(=O)n1)CCc1cc(OC)c(OC)cc1-2	none
COc1c2c(cc3ccc(=O)oc13)CCO2	KLK7 zymogen act 20 | proKLK7 act conf 28 | EDANS interfere 29
O=C(c1ccco1)N1CCN(Cc2cc(=O)oc3cc(O)ccc23)CC1	KLK7 zymogen act 90.2 | proKLK7 act conf 56.8 | EDANS interfere 68.1
O=c1c(-c2ccccc2)coc2c(CN3CCCCC3)c(O)ccc12	KLK7 zymogen act 37.7 | proKLK7 act conf 64.6 | EDANS interfere 63.0
CCOC(=O)[C@]12CCCC=C1N(CCCOC)C(=O)[C@@H]2CC(=O)N1CCCCC1	none
CSCCC(NS(=O)(=O)c1ccccc1)C(=O)OCc1cc(=O)oc2cc(O)ccc12 (stereo not given)	KLK7 zymogen act 435 | proKLK7 act conf 498 | EDANS interfere 529
CCc1cc(=O)oc2cc(OC(=O)c3ccco3)ccc12	KLK7 zymogen act 353 | proKLK7 act conf 788 | EDANS interfere 761
CNC(=O)c1cc(Nc2nnc(-c3ccc(C)c(S(N)(=O)=O)c3)c3ccccc23)ccc1OC	KLK7 zymogen act 212 | proKLK7 act conf 223 | EDANS interfere 136
CC1CN(Cc2c(O)ccc3c2oc(=O)c2ccccc23)CC(C)O1 (stereo not given)	none
COc1ccc2cc(C(=O)C3CCCN(C(=O)c4cccnc4)C3)ccc2c1 (stereo not given)	KLK7 zymogen act 22 | proKLK7 act conf 57 | EDANS interfere 47 | EDANS interf inactive
CC(=O)Nc1ccc(S(=O)(=O)NCCc2cn3nc(C)c(C)nc3n2)cc1	KLK7 zymogen act 16.4 | proKLK7 act conf 61.8 | EDANS interfere 55.2
CCN1CCN(Cc2c(O)ccc3c2O/C(=C\c2ccccc2)C3=O)CC1	KLK7 zymogen act 42 | proKLK7 act conf 25 | EDANS interfere 39
O=c1[nH]c2ccc(Cl)cc2c(-c2ccccc2)c1N1CCN(CCO)CC1	KLK7 zymogen act 29 | proKLK7 act conf inactive | EDANS interfere inactive
O=c1nc(-c2ccccc2Cl)c2cc(F)ccc2[nH]1	KLK7 zymogen act 19 | proKLK7 act conf 31 | EDANS interfere 26 | EDANS interf inactive
CCOc1ccc(N(CC)S(=O)(=O)c2c(C)[nH]c(=O)[nH]c2=O)cc1	none
CN(C)c1c(-c2ccccc2)cc(-c2ccccc2)[nH]c1=O	KLK7 zymogen act 16 | proKLK7 act conf inactive | EDANS interfere 4.9
CCc1nc(CN2CCCC(C(=O)c3ccc4c5c(cccc35)CC4)C2)c(C)[nH]1 (stereo not given)	KLK7 zymogen act 15.3 | proKLK7 act conf inactive | EDANS interfere inactive
Nc1[nH]c(C(=O)c2ccc(Cl)cc2)c(-c2ccc(Br)cc2)c1C(=O)NCCc1c[nH]c2ccccc12	none
CN(C)c1nc(-c2ccccn2)nnc1-c1ccccc1	none
CC1(C)Cc2cccc(C(=O)NCc3ccco3)c2O1	none
COc1ccc(-n2c(SCC(=O)Nc3ccccc3-c3ccccc3)nnc2-c2ccco2)cc1	none
COCCCn1c(Cc2ccccc2)nnc1SCC(=O)N1CCCCC1	none
CC(=O)NC(CC(=O)Nc1ccc2c(c1)OCCO2)c1ccccc1 (stereo not given)	none
O=S1(=O)CC(N2CCN(CCO)CC2)CN1Cc1cn(Cc2cccc(C(F)(F)F)c2)nn1 (stereo not given)	none
NC(=O)N/N=C/c1ccccc1OC(=O)c1cc2ccccc2oc1=O	KLK7 zymogen act 79 | proKLK7 act conf 259 | EDANS interfere 259
O=c1cc(CN2CCN(Cc3ccccc3)CC2)c2ccc(O)cc2o1	KLK7 zymogen act 71.0 | proKLK7 act conf 65.5 | EDANS interfere 72.4
O=C(OCCCCSc1nnc(-c2cccc3ccccc23)o1)c1ccc(F)cc1	none (no result: KLK7 zymogen act)
CSc1ccc(/C=C/C(=O)OCC(=O)NC2CC2)cc1	KLK7 zymogen act 20.7 | proKLK7 act conf 23.2 | EDANS interfere 25.0
CCCOc1ccccc1N1C(=O)CC(N(O)c2ccccc2)C1=O (stereo not given)	KLK7 zymogen act 47 | proKLK7 act conf 29 | EDANS interfere 31
